Here are results for 1 sequence from publication PMC7862700, “An all-to-all approach to the identification of sequence-specific readers for epigenetic DNA modifications on cytosine”.

Holding throughout (assay): DAPPL (digital affinity profiling via proximity ligation, sequencing); 10 mM Tris-HCl pH 7.5, 50 mM NaCl, 1 mM DTT, 4% glycerol, room temperature, 30 min; GST-TFs on glutathione beads, 16-mer random dsDNA library, 0.1% formaldehyde crosslink after washing; high values mean tight binding
One assay deals with T1, FEV (Homo sapiens, UniProt Q99581 1-238).
T1 sequence: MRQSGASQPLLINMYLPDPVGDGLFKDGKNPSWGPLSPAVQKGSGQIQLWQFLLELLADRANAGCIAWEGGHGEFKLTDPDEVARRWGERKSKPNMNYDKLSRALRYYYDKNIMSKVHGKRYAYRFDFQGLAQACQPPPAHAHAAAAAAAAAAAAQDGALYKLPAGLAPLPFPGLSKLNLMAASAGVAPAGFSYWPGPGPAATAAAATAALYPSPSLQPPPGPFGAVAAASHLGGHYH
The following applies: protein: recombinant; tags: N-terminal GST; dsDNA, one strand shown. Summed up:
(§1)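 Binding signal is given per hexamer as its read frequency for a factor divided by its frequency in the tag-only sample. GST-fused human transcription factors were expressed in yeast, captured on glutathione beads, barcoded with DNA and pooled with that sample, then incubated with 200 nmole of a 16-mer random double-stranded DNA library in Tris/NaCl/DTT/glycerol buffer for 30 min at room temperature. The pools were then washed, crosslinked, proximity-ligated, amplified by PCR and sequenced on an Illumina NextSeq500.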

For a further assay, the target named is ETV5 (Homo sapiens, UniProt P41161 1-510). The settings on record: protein: recombinant; tags: N-terminal GST; dsDNA, one strand shown. Summed up: as §1
Sequence of ETV5 (P41161 whole entry): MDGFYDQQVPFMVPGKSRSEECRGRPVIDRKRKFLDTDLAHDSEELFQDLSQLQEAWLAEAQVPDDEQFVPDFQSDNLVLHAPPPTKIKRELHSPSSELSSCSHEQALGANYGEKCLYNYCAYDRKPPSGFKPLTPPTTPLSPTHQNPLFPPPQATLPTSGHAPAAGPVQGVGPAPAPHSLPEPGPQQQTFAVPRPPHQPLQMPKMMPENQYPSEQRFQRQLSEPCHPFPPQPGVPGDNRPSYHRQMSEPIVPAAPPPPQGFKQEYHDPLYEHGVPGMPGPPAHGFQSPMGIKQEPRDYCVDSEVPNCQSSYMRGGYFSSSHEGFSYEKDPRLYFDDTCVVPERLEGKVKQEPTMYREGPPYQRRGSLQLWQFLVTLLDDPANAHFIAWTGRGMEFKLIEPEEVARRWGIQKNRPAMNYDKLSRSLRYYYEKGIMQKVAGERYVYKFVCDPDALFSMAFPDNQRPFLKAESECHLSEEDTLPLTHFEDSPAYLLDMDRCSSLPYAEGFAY
For another assay, the target named is HSF1 (Homo sapiens, UniProt Q00613 1-529). The settings on record: protein: recombinant; tags: N-terminal GST; chain copies: 3; dsDNA, one strand shown. In a few lines:
as §1

Another assay concerns the target T2, SPIC (Homo sapiens, UniProt Q8N5J4 1-248).
T2 sequence: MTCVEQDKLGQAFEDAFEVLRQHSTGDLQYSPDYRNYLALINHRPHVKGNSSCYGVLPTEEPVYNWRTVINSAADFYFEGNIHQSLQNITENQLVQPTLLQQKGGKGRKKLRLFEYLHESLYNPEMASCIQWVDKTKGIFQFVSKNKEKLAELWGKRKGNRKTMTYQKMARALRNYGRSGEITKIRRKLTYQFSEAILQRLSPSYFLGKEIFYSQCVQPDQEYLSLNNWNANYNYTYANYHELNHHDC
The following applies: protein: recombinant; tags: N-terminal GST; dsDNA, one strand shown. Summed up:
as §1

The next assay deals with ELF4 (Homo sapiens, UniProt Q99607 1-663). The following applies: protein: recombinant; tags: N-terminal GST; dsDNA, one strand shown. In a few lines: as §1
Sequence of ELF4 (Q99607 whole entry): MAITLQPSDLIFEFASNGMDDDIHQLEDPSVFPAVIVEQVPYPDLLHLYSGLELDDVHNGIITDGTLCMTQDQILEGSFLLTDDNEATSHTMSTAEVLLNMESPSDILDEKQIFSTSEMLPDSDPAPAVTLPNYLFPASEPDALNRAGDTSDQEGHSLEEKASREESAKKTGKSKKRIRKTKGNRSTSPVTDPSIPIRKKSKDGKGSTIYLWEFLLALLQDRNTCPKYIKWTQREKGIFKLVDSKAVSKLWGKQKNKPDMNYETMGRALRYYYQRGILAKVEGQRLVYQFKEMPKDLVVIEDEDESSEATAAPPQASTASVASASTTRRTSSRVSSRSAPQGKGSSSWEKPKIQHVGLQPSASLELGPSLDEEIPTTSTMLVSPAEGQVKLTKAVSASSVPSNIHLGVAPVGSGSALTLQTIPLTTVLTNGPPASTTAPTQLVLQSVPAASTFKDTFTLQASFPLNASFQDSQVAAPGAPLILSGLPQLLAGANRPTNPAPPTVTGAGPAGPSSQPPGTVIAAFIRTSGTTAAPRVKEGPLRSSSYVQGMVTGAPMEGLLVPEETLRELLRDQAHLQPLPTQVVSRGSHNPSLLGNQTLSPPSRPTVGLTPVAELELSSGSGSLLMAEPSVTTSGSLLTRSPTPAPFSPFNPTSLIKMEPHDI
A further assay addresses T3, ELK4 (Homo sapiens, UniProt P28324-2 1-405).
T3 sequence: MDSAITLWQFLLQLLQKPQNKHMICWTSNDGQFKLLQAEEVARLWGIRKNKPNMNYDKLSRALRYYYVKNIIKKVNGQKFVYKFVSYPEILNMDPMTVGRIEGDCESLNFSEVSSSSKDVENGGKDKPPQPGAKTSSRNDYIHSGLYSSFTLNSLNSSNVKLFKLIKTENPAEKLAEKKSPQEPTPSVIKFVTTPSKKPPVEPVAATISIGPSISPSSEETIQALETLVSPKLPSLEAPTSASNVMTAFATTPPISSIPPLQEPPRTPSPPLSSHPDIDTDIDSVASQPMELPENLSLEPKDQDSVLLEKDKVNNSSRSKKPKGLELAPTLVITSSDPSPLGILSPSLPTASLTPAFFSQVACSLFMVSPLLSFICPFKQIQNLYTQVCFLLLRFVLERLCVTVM
The settings on record: protein: recombinant; tags: N-terminal GST; dsDNA, one strand shown. In a few lines:
as §1

Another assay has as its target T4, ETV2 (Homo sapiens, UniProt O00321 1-342).
T4 sequence: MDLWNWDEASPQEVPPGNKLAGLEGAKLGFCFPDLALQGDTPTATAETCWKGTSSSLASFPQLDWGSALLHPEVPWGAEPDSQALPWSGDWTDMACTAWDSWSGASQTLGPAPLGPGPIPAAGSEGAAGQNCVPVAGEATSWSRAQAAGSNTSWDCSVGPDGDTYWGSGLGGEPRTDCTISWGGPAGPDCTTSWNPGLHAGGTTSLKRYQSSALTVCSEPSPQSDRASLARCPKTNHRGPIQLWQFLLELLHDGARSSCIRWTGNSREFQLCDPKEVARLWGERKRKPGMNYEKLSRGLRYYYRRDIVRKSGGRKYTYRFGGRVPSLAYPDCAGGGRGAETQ
The following applies: protein: recombinant; tags: N-terminal GST; dsDNA, one strand shown. Summed up: as §1

Another assay addresses T5, ELF3 (Homo sapiens, UniProt P78545 1-371).
T5 sequence: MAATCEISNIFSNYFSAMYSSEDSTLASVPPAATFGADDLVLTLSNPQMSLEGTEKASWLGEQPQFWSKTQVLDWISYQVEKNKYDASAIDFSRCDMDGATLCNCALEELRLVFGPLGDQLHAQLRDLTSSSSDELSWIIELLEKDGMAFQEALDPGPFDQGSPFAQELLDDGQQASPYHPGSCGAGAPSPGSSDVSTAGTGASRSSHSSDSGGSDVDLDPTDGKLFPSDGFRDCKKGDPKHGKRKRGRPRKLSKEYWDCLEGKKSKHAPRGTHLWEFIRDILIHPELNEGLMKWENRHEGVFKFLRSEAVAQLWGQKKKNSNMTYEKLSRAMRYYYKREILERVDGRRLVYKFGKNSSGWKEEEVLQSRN
The following applies: protein: recombinant; tags: N-terminal GST; dsDNA, one strand shown. Summed up: as §1

A further assay concerns the target CRX (Homo sapiens, UniProt O43186 1-299). The following applies: protein: recombinant; tags: N-terminal GST; dsDNA, one strand shown. Summed up:
as §1

The next assay addresses ETV1 (Homo sapiens, UniProt P50549 1-477). The following applies: protein: recombinant; tags: N-terminal GST; dsDNA, one strand shown. Summed up:
as §1

The next assay has as its target T6, ERF (Homo sapiens, UniProt P50548 1-548).
T6 sequence: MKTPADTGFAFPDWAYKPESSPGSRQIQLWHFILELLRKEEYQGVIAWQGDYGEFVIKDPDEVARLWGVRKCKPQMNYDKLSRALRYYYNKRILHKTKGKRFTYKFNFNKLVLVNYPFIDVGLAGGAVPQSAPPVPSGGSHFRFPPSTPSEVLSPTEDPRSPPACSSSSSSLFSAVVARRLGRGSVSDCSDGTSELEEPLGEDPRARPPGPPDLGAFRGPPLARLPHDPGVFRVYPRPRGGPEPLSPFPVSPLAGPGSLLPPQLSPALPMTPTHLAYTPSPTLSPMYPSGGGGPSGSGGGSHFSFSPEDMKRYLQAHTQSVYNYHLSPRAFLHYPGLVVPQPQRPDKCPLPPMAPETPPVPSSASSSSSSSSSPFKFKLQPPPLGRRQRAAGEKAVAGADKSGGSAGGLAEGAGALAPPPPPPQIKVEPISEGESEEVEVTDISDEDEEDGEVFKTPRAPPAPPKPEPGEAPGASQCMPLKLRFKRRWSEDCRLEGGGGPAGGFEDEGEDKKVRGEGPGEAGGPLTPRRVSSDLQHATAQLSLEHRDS
The following applies: protein: recombinant; tags: N-terminal GST; dsDNA, one strand shown. In a few lines: as §1

The next assay deals with T7, ETV3L (Homo sapiens, UniProt Q6ZN32 1-361).
T7 sequence: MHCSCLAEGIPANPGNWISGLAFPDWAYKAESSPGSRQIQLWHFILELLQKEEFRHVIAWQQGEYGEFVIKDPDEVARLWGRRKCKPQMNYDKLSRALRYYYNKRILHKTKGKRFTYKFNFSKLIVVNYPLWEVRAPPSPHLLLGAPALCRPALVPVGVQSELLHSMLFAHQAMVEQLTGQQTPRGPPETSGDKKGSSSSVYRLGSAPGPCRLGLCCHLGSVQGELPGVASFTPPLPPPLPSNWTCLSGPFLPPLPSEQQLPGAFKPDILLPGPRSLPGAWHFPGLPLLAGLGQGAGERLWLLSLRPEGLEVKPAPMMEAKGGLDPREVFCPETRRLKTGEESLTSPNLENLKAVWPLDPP
The following applies: protein: recombinant; tags: N-terminal GST; dsDNA, one strand shown. In a few lines:
as §1

A further assay deals with T8, ETS2 (Homo sapiens, UniProt P15036 1-469).
T8 sequence: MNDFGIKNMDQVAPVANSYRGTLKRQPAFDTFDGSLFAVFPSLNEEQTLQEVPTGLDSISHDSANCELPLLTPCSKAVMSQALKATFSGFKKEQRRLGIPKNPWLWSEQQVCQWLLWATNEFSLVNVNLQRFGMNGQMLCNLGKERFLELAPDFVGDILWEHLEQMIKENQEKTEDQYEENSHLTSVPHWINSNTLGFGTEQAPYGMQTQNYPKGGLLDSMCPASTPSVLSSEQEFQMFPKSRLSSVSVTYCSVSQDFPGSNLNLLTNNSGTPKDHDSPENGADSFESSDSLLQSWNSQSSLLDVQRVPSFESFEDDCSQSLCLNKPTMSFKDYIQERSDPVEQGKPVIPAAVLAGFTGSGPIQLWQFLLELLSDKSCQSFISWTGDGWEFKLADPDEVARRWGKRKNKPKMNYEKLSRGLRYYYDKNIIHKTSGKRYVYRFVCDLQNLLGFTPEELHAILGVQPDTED
The following applies: protein: recombinant; tags: N-terminal GST; dsDNA, one strand shown. In a few lines: as §1

Another assay addresses T9, SPDEF (Homo sapiens, UniProt O95238 1-335).
T9 sequence: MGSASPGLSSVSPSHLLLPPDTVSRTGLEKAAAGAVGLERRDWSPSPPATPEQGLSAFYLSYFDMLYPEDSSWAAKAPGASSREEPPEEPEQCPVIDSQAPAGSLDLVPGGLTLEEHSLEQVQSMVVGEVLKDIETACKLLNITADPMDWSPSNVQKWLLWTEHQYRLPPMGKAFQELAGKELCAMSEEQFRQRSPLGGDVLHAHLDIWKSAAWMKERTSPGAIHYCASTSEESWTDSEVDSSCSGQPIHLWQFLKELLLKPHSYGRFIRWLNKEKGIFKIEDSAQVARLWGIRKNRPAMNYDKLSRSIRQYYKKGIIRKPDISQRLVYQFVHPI
The following applies: protein: recombinant; tags: N-terminal GST; dsDNA, one strand shown. In a few lines:
as §1

Another assay has as its target T10, ETV7 (Homo sapiens, UniProt Q9Y603 1-341).
T10 sequence: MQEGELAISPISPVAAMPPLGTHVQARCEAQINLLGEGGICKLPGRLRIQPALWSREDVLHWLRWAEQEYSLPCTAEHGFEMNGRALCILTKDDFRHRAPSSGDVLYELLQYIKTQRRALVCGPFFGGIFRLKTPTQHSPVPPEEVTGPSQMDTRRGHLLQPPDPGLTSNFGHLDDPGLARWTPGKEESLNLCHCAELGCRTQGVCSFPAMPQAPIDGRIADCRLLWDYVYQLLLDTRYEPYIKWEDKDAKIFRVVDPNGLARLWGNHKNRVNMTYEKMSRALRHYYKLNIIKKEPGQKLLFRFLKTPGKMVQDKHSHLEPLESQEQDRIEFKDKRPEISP
The following applies: protein: recombinant; tags: N-terminal GST; dsDNA, one strand shown. In a few lines:
as §1

A further assay concerns the target T11, ELF5 (Homo sapiens, UniProt Q9UKW6-2 1-255).
T11 sequence: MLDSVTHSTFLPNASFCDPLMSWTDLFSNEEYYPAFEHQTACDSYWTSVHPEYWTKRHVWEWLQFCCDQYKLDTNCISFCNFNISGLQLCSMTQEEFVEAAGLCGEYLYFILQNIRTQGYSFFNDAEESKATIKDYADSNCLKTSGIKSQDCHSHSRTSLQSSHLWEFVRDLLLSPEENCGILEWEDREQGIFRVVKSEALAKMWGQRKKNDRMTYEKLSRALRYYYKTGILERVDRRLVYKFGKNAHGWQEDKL
The following applies: protein: recombinant; tags: N-terminal GST; dsDNA, one strand shown. In a few lines:
as §1

In a further assay the target is T12, ETV3 (Homo sapiens, UniProt P41162-2 1-143).
T12 sequence: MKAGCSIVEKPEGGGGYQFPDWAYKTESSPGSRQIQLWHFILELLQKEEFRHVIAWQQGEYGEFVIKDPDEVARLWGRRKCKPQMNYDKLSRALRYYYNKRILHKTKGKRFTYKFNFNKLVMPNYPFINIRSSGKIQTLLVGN
The following applies: protein: recombinant; tags: N-terminal GST; dsDNA, one strand shown. Summed up: as §1

Another assay addresses ETV6 (Homo sapiens, UniProt P41212 1-452). The following applies: protein: recombinant; tags: N-terminal GST; dsDNA, one strand shown. Summed up: as §1

Sequence of HSF1 (Q00613 whole entry): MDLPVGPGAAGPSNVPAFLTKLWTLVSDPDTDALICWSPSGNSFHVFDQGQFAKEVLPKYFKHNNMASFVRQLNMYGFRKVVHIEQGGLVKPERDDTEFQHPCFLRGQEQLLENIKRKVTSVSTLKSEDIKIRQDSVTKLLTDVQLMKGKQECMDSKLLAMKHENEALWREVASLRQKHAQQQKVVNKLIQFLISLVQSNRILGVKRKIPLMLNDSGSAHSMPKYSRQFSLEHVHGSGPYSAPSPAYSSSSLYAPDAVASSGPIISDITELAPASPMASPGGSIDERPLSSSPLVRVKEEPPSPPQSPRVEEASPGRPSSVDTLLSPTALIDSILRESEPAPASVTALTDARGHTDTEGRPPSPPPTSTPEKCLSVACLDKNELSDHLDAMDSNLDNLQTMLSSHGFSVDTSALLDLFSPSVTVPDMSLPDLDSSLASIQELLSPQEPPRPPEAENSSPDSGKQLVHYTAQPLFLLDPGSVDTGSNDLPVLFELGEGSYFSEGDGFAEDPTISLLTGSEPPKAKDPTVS
Sequence of CRX (O43186 whole entry): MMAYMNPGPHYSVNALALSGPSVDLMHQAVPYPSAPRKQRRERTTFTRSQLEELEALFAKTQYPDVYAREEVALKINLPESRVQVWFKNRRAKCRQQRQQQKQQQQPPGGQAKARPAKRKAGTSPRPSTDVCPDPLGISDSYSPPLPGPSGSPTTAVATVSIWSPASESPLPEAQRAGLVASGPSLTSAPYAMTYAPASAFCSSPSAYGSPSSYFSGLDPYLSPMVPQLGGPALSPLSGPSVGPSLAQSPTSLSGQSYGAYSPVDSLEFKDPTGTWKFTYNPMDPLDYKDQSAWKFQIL
Sequence of ETV1 (P50549 whole entry): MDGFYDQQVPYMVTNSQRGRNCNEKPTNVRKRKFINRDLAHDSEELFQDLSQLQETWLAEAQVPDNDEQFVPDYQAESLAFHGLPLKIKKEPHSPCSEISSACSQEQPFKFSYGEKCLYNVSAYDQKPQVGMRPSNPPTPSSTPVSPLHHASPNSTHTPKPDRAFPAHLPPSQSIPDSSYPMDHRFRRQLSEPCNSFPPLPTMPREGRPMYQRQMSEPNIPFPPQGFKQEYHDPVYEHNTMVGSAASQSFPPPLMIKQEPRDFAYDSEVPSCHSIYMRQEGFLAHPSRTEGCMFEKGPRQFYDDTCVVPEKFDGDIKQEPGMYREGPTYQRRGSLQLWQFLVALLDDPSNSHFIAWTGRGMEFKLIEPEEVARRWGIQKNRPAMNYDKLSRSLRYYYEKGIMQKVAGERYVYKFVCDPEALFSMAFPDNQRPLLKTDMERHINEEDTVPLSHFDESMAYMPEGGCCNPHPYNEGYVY
Sequence of ETV6 (P41212 whole entry): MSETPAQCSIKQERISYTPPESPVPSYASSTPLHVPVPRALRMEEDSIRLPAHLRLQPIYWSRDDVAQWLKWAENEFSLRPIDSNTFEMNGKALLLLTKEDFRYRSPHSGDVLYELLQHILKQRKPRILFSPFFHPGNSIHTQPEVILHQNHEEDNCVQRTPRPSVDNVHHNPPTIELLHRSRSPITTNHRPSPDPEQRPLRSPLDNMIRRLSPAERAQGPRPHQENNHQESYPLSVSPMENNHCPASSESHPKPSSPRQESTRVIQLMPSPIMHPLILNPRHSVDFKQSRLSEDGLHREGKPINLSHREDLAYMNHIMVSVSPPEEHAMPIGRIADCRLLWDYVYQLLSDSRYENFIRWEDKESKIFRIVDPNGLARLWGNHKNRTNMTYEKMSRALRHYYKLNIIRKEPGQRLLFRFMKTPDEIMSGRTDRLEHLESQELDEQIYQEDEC

Regarding ATAGTA, the binding signal in the assay with FEV was 1.16 fold enrichment (6-mer frequency, TF over GST control); with ETV5, 1.18 fold enrichment (6-mer frequency, TF over GST control); with HSF1 it was 1.16 fold enrichment (6-mer frequency, TF over GST control); with SPIC, 1.29 fold enrichment (6-mer frequency, TF over GST control); in the assay with ELF4 it was 1.16 fold enrichment (6-mer frequency, TF over GST control); with ELK4 it was 1.24 fold enrichment (6-mer frequency, TF over GST control). Further, the binding signal is 1.34 fold enrichment (6-mer frequency, TF over GST control) in the assay with ETV2; 1.2 fold enrichment (6-mer frequency, TF over GST control) in the assay with ELF3; 1.24 fold enrichment (6-mer frequency, TF over GST control) with CRX; 1.13 fold enrichment (6-mer frequency, TF over GST control) in the assay with ETV1; 1.23 fold enrichment (6-mer frequency, TF over GST control) in the assay with ERF; 1.11 fold enrichment (6-mer frequency, TF over GST control) with ETV3L. Also, the binding signal with ETS2 was 1.06 fold enrichment (6-mer frequency, TF over GST control); with SPDEF, 1.07 fold enrichment (6-mer frequency, TF over GST control); with ETV7 it was 1.3 fold enrichment (6-mer frequency, TF over GST control); with ELF5, 1.13 fold enrichment (6-mer frequency, TF over GST control); with ETV3, 1.15 fold enrichment (6-mer frequency, TF over GST control); with ETV6, 1.25 fold enrichment (6-mer frequency, TF over GST control).
